Six1-Eya2 inh = inhibitors of human Six1/Eya2 interaction; Q15475+O00167; AID 651725; activity change, % (no concentration beside the values); AlphaScreen GST-Six1/His-Eya2 binding, biochemical; stronger effect = lower value; actives 0.56% (n = 360,000); in the data active = activity change below about -65%; inconclusive = mostly about -30% to -63%; note: % is set by controls: 0 for no effect and ±100 for the full control effect
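GST-Six1 + His-Eya2 (5X stock: 250/500 nM); Tris pH 8.0, 300 mM NaCl, 0.05% BSA, 0.02% Tween 20; GSH donor/Ni acceptor beads; 1 h 37 °C dark; AlphaScreen readout.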
MBNL1 CUG block = MBNL1-poly(CUG) RNA binding inhibition. Q9NR56. TR-FRET MBNL1-His/biotin-(CUG)12 binding, 665/545 ratio. Potency, µM (doses to about 57.5 µM), for inactives: at the highest dose activity change, negative = inhibition, actives largely listed as inhibitors. actives 0.036% (n = 280,000); active = well fitted inhibition curve with a large enough effect in the signal ratio, with a control signal flat, not every such curve was filed as active; inconclusive = small, poorly fitted or top-dose-only effect, or effect the other way, or a change in a side signal; inactive = no such curve, though single readings can be large or run the other way; the % refers to the signal ratio; note: potency is the fitted concentration of half-maximal effect; % is set by controls: 0 for no effect and ±100 for the full control effect
Target sequence (Q9NR56 whole entry, looked up): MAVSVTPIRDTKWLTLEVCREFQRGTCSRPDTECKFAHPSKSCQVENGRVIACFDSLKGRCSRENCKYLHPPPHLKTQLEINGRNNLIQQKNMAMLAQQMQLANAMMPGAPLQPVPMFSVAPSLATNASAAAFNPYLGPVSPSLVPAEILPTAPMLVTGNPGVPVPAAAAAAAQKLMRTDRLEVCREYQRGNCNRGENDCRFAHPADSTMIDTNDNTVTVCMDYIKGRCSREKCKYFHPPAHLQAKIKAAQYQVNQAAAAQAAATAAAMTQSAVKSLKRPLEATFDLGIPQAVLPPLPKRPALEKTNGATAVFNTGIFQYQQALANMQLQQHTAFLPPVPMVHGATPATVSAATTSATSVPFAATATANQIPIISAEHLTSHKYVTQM
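His-tagged MBNL1 binding to biotinylated (CUG)12 RNA was measured by TR-FRET using terbium anti-His antibody (0.055 ng/ul final) and streptavidin-XL665 (5 nM final). Compounds were titrated 92 nM to 58 uM; 60 min at room temperature.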
VP16 counter = counter-screen for ROR gamma inhibitors: Gal4-VP16 reporter; AID 2546; Drosophila S2 Gal4-VP16 UAS-luciferase, luminescence, 20 h; actives 3.5% (n = 310,000); Potency, µM (doses to about 53.6 µM), without a hit: top-dose activity, negative = inhibition, actives largely listed as inhibitors;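 note: Gal4-VP16 expression switched on by copper sulfate through the metallothionein promoter; potency is the fitted concentration of half-maximal effect; % is set by controls: 0 for no effect and ±100 for the full control effect; nearly all actives have a fitted effect of over 50% in size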
CtBP-E1A inh = blocks the CtBP interaction with E1A; AlphaScreen GST-E1A/His-CtBP binding, 1536-well; stronger effect = lower value; activity change, % (no concentration beside the values); actives 0.49% (n = 340,000); in the data active = activity change below about -65%; inconclusive = mostly about -30% to -63%; note: % is set by controls: 0 for no effect and ±100 for the full control effect
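In 5 uL wells, 23 nL compound meets equimolar GST-E1A and His-CtBP (5X stock 125 nM each) for 2 h, 37 °C. Beads (5X, 50 ug/mL) then 1 h, 37 °C, dark.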
CBFb-RUNX1 inh = blocks binding between human CBF-beta and RUNX1 | Q01196+Q13951 | AlphaScreen CBFb-His/RUNX1-biotin binding, biochemical | 230,000 tested, under 10 active | Potency, µM (top dose mostly 59.8 µM), without a hit: at the highest dose activity, negative = inhibition, actives largely listed as inhibitors; note: % of control where 0% means no effect
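Read-out: AlphaScreen. Format: His-CBF-beta with biotinylated RUNX1 (30 nM each) preincubated 20 min, compound 15 min, Ni-chelate plus streptavidin beads 90 min; room temperature throughout.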
RORg inh = inhibitors of mouse ROR gamma transcriptional activity; AID 2551; P51450; Drosophila S2 Gal4-RORgamma UAS-luciferase reporter, 20 h; actives 5.4% (n = 310,000); Potency, µM (top dose mostly 53.6 µM), for inactives: at the top dose activity change, negative = inhibition, usual class: inhibitors; note: potency is the fitted concentration of half-maximal effect; % is set by controls: 0 for no effect and ±100 for the full control effect; nearly all actives have a fitted effect of over 60% in size
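Luciferase reporter read in Schneider cells carrying Gal4-RORγ (mouse) and UAS-Photinus luciferase; cells given compound 1 h before 700 uM copper sulfate induction, then incubated 20 h at ambient temperature.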
* = called active by the depositor; [ ] = dose if it differs, or a comment. Rows were chosen to be rich in hits. Some 5.5% of all compounds tested hit in one or more screens of this group. Unless noted, calls come from the whole dose curve; as a rule, active = well fitted curve in the direction sought with a large enough effect; inconclusive = small, poorly fitted or top-dose-only effect, or another doubt; inactive = no such curve, though single readings can be large; an effect the other way counts as inactive or inconclusive.

How did Cc1ccc(C(=O)NCCC(=O)N2CCCC2)cc1 do in these assays?
Six1-Eya2 inh: 11; MBNL1 CUG block: -8%; VP16 counter: -23%; RORg inh: inconclusive

How did Cc1cc(C)c(NC(=O)CN(C)C(=O)C2CC(=O)N(c3cccc4ccccc34)C2)c(C)c1 (centres undefined) do in these assays?
Six1-Eya2 inh: 13; CtBP-E1A inh: -11

Results for CC(C)(C)C(=O)NC(=S)Nc1ccc(F)cc1 ?
Six1-Eya2 inh: 5; MBNL1 CUG block: -24%; VP16 counter: inconclusive; CtBP-E1A inh: -2; CBFb-RUNX1 inh: 1%; RORg inh: 10µM*

How did COc1ccc(NS(=O)(=O)c2cccc(NC(=O)c3ccc(Cl)nc3)c2)cc1 do in these assays?
Six1-Eya2 inh: -5; MBNL1 CUG block: -4%; VP16 counter: 2.8µM*; CtBP-E1A inh: -10; CBFb-RUNX1 inh: -3%; RORg inh: inconclusive

How did COC(=O)c1ccc2c(=O)n(-c3ccccc3)c(=S)[nH]c2c1 do in these assays?
Six1-Eya2 inh: 0; MBNL1 CUG block: 5%; VP16 counter: inconclusive; CtBP-E1A inh: -13; CBFb-RUNX1 inh: -12%; RORg inh: 1.8µM*

Results for Cc1ccc(C(=O)N/C(N)=N/c2nc3ccccc3o2)cc1 ?
Six1-Eya2 inh: 8; MBNL1 CUG block: -2%; VP16 counter: 0%; CtBP-E1A inh: -1; CBFb-RUNX1 inh: 0%; RORg inh: -28%

Results for COc1ccc(C(=O)N/N=C/c2ccc(OC)c(COc3ccc(F)cc3)c2)cc1 ?
Six1-Eya2 inh: -1; MBNL1 CUG block: 4%; VP16 counter: -10%; CtBP-E1A inh: 4; RORg inh: -20%

What do the screens show for `S=C1NC2(CCCCC2)Cc2ccccc21`?
Six1-Eya2 inh: inconclusive; MBNL1 CUG block: 0%; VP16 counter: inconclusive; CtBP-E1A inh: -25; CBFb-RUNX1 inh: -25%; RORg inh: 1.1µM*

What do the screens show for `COc1ccc2c(c1)O[C@@H](c1cccc(C(F)(F)F)c1)[C@H](OC(=O)NS(=O)(=O)c1ccc(C)cc1)C2=O`?
VP16 counter: -3%; CBFb-RUNX1 inh: 9%; RORg inh: 3%

What do the screens show for `CCc1cc(-c2[nH]ncc2-c2ccc([N+](=O)[O-])cc2)c(O)cc1OC`?
Six1-Eya2 inh: -7; MBNL1 CUG block: 9%; VP16 counter: 20µM*; CtBP-E1A inh: -3; RORg inh: 13µM*

What do the screens show for `Cc1occc(=O)c1OCc1ccc(Cl)cc1Cl`?
Six1-Eya2 inh: -22; MBNL1 CUG block: -2%; VP16 counter: 1%; CtBP-E1A inh: -6; RORg inh: 8%

Results for Cc1ccc(C2(c3noc(CN(C)Cc4cccnc4)n3)CCCC2)cc1 ?
Six1-Eya2 inh: 0; MBNL1 CUG block: -13%; VP16 counter: 13µM*; CBFb-RUNX1 inh: 3%; RORg inh: inconclusive

What do the screens show for `COc1ccc([C@H]2Oc3cc(O)cc(O)c3C(=O)C2[C@@H]2C(=O)c3c(O)cc(O)cc3O[C@@H]2c2ccc(OC)cc2)cc1` (some centres undefined)?
Six1-Eya2 inh: -10; MBNL1 CUG block: -6%; VP16 counter: 22µM*; CtBP-E1A inh: -10; CBFb-RUNX1 inh: -1%; RORg inh: -90%

What do the screens show for `Cc1cc(Cl)ccc1NC(=S)NC1CCCC1`?
Six1-Eya2 inh: -15; MBNL1 CUG block: -3%; VP16 counter: 14µM*; CtBP-E1A inh: 4; RORg inh: 2.2µM*

Results for O=C(Nc1ccc2nc3n(c(=O)c2c1)CCCC3)c1cc([N+](=O)[O-])ccc1F ?
Six1-Eya2 inh: -29; VP16 counter: -97%; CtBP-E1A inh: -15; CBFb-RUNX1 inh: 6%; RORg inh: 5%[10 µM]

High-throughput results deposited in PubChem by National Center for Advancing Translational Sciences (NCATS).
